Test results published in PubChem BioAssay AID708 (SRMLSC, 2007).
Among all 65,000 compounds or so, fewer than 10 were called active.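 The calls were made as follows: active = at 10 µM dose, initial 340 nm absorbance at least 2 fold that of control wells; inactive = change under 2 fold.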 Not all results are given here.

assay: A340 optical interference by library compounds – biochemical, MLSMR library, data from PS, PMK, MK assays, artefact control, profiling panel (AID 708); settings: compound absorbance at 340 nm, fold over control; at 10 µM; active compounds read high;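 also: initial absorbance extrapolated from kinetic A340 decline of NADH oxidation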

Fold change, inactive:
CCOc1cc(C(=O)N2CCc3cc(OC)c(OC)cc3C2)ccc1OC(F)F 0.97
O=C(Nc1cnn(Cc2ccc(Cl)cc2)c1)C1CCCC1 1.03
c1cc(-n2cnnn2)ccc1NC1=NCCC1 1.01
O=C(C1CCCO1)N(Cc1ccccc1)c1ccccc1 (stereo unspecified) 1.03
CC(C)OC(=O)C(C#N)c1nc2ccccc2nc1N1CCN(Cc2ccc3c(c2)OCO3)CC1 (stereo unspecified) 1.02
CCN1CCN(C(=O)c2ccccc2N(C)S(=O)(=O)c2ccc(C)cc2)CC1 1.05
COc1c(O)cccc1-c1nnn(CCC(=O)OCC(=O)c2ccccc2)n1 1.01
CS(=O)(=O)N(C(=O)NC(=O)NC1CCS(=O)(=O)C1)C1CCCCC1 (stereo unspecified) 1.04
N#Cc1c(N)n(CCOC(=O)c2ccc(Cl)cc2)c2nc3ccccc3nc12 1.01
CCc1cc(=O)oc2cc(C)cc(OC(C)C(=O)O)c12 (stereo unspecified) 1.04
O=c1[nH]nc(CSCc2ccccc2Cl)[nH]1 1.04
Cn1c(=O)n(C)c2cc(CNc3ccc(N4CCOCC4)c(C(=O)O)c3)ccc21 1
O=C(Cn1c(=O)sc2ccccc21)Nc1ccc2c(c1)OCCO2 1.01
Cc1ccc(S(=O)(=O)NCc2cn3ccsc3n2)c(C)c1 0.97
CCOc1ccc(OCC)c(NC(=O)C(NS(=O)(=O)c2ccc3c(c2)oc(=O)n3C)C(C)C)c1 (stereo unspecified) 0.97
COCC(C)N=CC1=C(O)CC(C)(C)CC1=O (stereo unspecified) 0.95
NC(=O)CSc1c[nH]c2ccccc12 1.01
COc1ccc(NC(C)=O)cc1NC(=O)CN1CCN(c2ccccn2)CC1 0.97
CCN1CCN(c2ncnc3c2oc2nc(C)c4c(c23)CC(C)(C)OC4)CC1 0.99
COc1ccc2nc(NC(=O)c3ccc(Br)s3)sc2c1 1.1
CCOC(=O)c1c(N)c(C#N)nn1-c1ccccc1C(=O)OC 1
Cc1nnc(SCc2cc(=O)[nH]c(N3CCN(Cc4ccccc4)CC3)n2)s1 1.01
O=C(Nc1ccccc1)c1cccnc1Nc1ccccc1 1.1
CCN(Cc1nc2ccccc2c(=O)[nH]1)Cc1cc(=O)oc2cc(C)c(C)cc12 1.01
CC(C)C(=O)Nc1c(C(=O)c2ccc(F)cc2)oc2ccccc12 1.11
Cc1ccc(S(=O)(=O)NCC(=O)N(CC(=O)NC2CCCCC2)Cc2ccco2)cc1 0.98
Cc1ccc(C)c(N2CCN(S(=O)(=O)c3ccc4c(c3)oc(=O)n4C)CC2)c1 0.98
C=CCNc1ncnc2ccc(Br)cc12 1.1
O=C(CSc1nnc(-c2cccs2)n1Cc1ccco1)c1ccc2c(c1)OCO2 1.08
CC(C)(C)NC(=O)Cn1nnc(-c2ccccc2Cl)n1 1.03
ON=C1/C(=N\O)CC2(C/C1=N/O)OCCO2 0.99
COC(=O)CNC(=O)c1ccc2c(c1)S(=O)(=O)c1ccccc1C2=O 1.02
CCOC(=O)c1oc2ccccc2c1NC(=O)c1cccs1 1.02
CC(C)Oc1ccc(C2NC(=O)NC2=O)cc1 (stereo unspecified) 1
O=C(CS(=O)(=O)Cc1ccccc1)Nc1cccnc1 1.08
CCOC(=O)c1c(NC(=O)CCC(=O)NCc2ccco2)sc2c1CCCC2 1.03
CCCc1cc(=O)[nH]c(SCC(=O)OCc2ccccc2)n1 1.02
CCOC(=O)C1=C(C)N=c2s/c(=C\C(=O)OC)c(=O)n2C1c1ccc(OC)cc1 (stereo unspecified) 1.09
CCOC(=O)C1CCCN(Cc2nc(N)nc(Nc3ccc(C)cc3)n2)C1 (stereo unspecified) 1
CN(C)CCNC(=O)C(C(=O)c1ccccc1)n1ccccc1=O (stereo unspecified) 1.03
COCCNC(=S)c1ccc(OC)cc1 1.01
CCOC(=O)CSc1nnc(-c2cccc(Br)c2)o1 1.02
N#Cc1nc(N)nc(N(c2ccccc2)c2ccccc2)n1 1
Cc1ccccc1N1C(=O)C2ON(c3ccccc3)C(c3ccncc3)C2C1=O (stereo unspecified) 0.99
O=C(CCN1C(=O)c2ccccc2C1=O)NCCN1CCOCC1 0.99
COc1ccccc1-c1cc(C(=O)NCCCn2ccnc2)no1 0.99
NC(=O)Cn1c(=O)oc2ccccc21 0.97
O=C(Cn1c(=O)sc2ccccc21)Nc1nc2c(s1)CCCC2 1.03
O=C(Cn1nc(C(F)(F)F)c2c1CCC2)NCc1ccc(F)cc1 1.04
Cc1ccc(Oc2ccc(N)cc2)cc1 1.02
CCOC(=O)N1CCN(C(=O)CSc2nnc(-c3c[nH]c4ccccc34)n2CCOC)CC1 1.06
Cc1ccc(N2CCN(S(=O)(=O)N(C)C)CC2)cc1Cl 1.01
O=S(N1CCCCCC1)C12CC3CC(CC(C3)C1)C2 (stereo unspecified) 0.99
CC(C)OC(=O)CN1C(=O)c2ccccc2C1=O 1.01
CCS(=O)(=O)N1CCC(C(=O)N2CCN(c3ccccc3)CC2)CC1 1.02
CC1(C)CC(=O)c2sc(N)nc2C1 1.11
O=C(NCc1ccco1)c1cnn2c(C(F)(F)F)cc(-c3ccco3)nc12 1.04
CC1CCCN(c2ccc(C(=O)NCCc3ccccc3)cn2)C1 (stereo unspecified) 1.04
O=C(c1ccc2c(c1)C(=O)N(c1ccc(Cl)cc1)C2=O)N1CCN(c2ccccn2)CC1 1
Cc1ccc2c(c1)c1ncn(CCC3=CCCCC3)c(=O)c1n2C 1
CCNc1nc(SCCOc2ccccc2)nc(N(C)C)n1 1.04
CCC(C(=O)NC1CCCC1)N(C(=O)c1snc(C(N)=O)c1N)c1ccc2c(c1)OCCO2 (stereo unspecified) 1.1
COc1ccc(C(=O)N(CCN2CCOCC2)CC(=O)NC2CCCC2)cc1OC 0.98
OCCCN1c2ccccc2Nc2nnc(-c3ccccc3)cc21 1.04
COc1ccccc1-c1cc(C(=O)N2CCCCC2)no1 1.02
Cc1ccc2nc(-c3ccc(SCC(=O)Nc4cc(C)on4)nc3)[nH]c2c1 1.14
CCNS(=O)(=O)c1ccc(NC(=O)Nc2cccc(OC)c2)cc1 1.06
O=C(NC1CCCC1)c1ccc(Br)s1 1.03
CCOC(=O)CSc1nnc(CNC(=O)Cc2ccccc2)n1-c1ccccc1OC 0.99
CCOc1ccc(C(CC(=O)O)NC(=O)COc2ccccc2)cc1 (stereo unspecified) 1.03
CCCC1C(c2ccccc2)C(C#N)(C#N)C2(C#N)CC1(N)NC2=O (stereo unspecified) 1.02
C#CCNc1nc(C(C)C)nc2c1nnn2Cc1ccccc1F 1.04
CN(C)/C=C1\C=C(c2ccccc2)OC1=O 1.21
O=C(c1cnn2ccccc12)N1CCc2ccccc21 1.12
CCOc1ccc(Cn2nnc(C(=O)Nc3ccc(OC)cc3OC)c2N)cc1 0.98
COc1ccc(NC(=O)c2cccc(NC(=O)c3ccco3)c2)c(OC)c1 1.07
O=C(NCCc1ccccn1)c1ccc(COc2ccccc2)o1 0.98
CCOC(=O)C1CCN(C(=O)Nc2ccc(Cl)cc2)CC1 1.01
COc1cccc(N(CC(=O)NC2CCCC2)C(=O)Cn2nnc(-c3ccc(C)cc3)n2)c1 1.01
Cc1nc(SCC(=O)Nc2cc(C)on2)c2c3c(sc2n1)CCCC3 1.02
CC1CCN(Cc2nc3c(c(=O)n(C)c(=O)n3C)n2CCc2ccccc2)CC1 0.98
NC(=O)COc1ccc2c3c(c(=O)oc2c1)CCCCC3 1.15
CCc1cc(=O)oc2cc(OCC(=O)N3CCCc4ccccc43)ccc12 1.08
CCOC(=O)N1CCC(NC(=O)CCc2cn(C)c3ccccc23)CC1 0.98
Cc1ccnc(N2C(=O)c3ccccc3C2Nc2ccc3c(c2)OCCO3)c1 (stereo unspecified) 1.06
CCOc1ccc(-c2cn(S(=O)(=O)c3cccc4nsnc34)nc2N)cc1 0.98
c1ccc(-n2ncc3c2ncn2c(CSc4nc5ccccc5s4)nnc32)cc1 1.06
c1ccc2c(CNn3cnnc3)cccc2c1 1.05
Cc1ccc(C(=O)NCC2CCCO2)o1 (stereo unspecified) 1.04
CCn1c(CSc2nncn2-c2ccc(OC)cc2)nc2cc(S(=O)(=O)N(C)C)ccc21 0.96
CC(C)(O)C#Cc1ccc(C(=O)N2CCC(C(N)=O)(N3CCCCC3)CC2)cc1 1.04
CCN(CC)S(=O)(=O)c1ccc2nc(COC(=O)c3n[nH]c4ccccc34)[nH]c2c1 1.03
COc1cccc(-c2nnc(NC(=O)c3ccc(S(=O)(=O)N(CC(C)C)CC(C)C)cc3)o2)c1 1.06
CC12COC3(C(=O)Nc4ccc(Cl)cn4)CC1CCC32C (stereo unspecified) 1.04
Cc1nc(N2CCCC2C(=O)O)c2oc3ccccc3c2n1 (stereo unspecified) 1.02
CCCCN(CC)CCCNC(=O)CS(=O)(=O)Cc1nc(-c2cccc(OC)c2)oc1C 1
CC(=O)Nc1cccc(Oc2cc(C#N)c(C#N)cc2N2CCOCC2)c1 1.1
Cn1c2ccccc2c2c(C(=O)N3CCN(c4ccc(F)cc4)CC3)cn(C3CCCC3)c(=O)c21 1.05
COc1ccc(CCNS(=O)(=O)c2ccc(C(=O)NCc3ccco3)cc2)cc1OC 0.99
Cc1ccc(S(=O)(=O)NC(C)C(=O)Nc2ccccc2C(=O)N2CCCC2)cc1 (stereo unspecified) 0.96
COc1ccc(-n2nnnc2SCC(=O)c2ccc(OC)c(OC)c2)cc1 1.03
Cn1cnc2c1c(=O)n(Cc1c(Cl)cccc1Cl)c(=O)n2C 1.04
Cc1cc(C(=O)NCCCc2ccccc2)no1 1
COc1ccc(C(=O)Cn2nnc(-c3ccc(N4CCOCC4)cc3)n2)cc1OC 1
CCOc1cccc(-c2nn3c(-c4ccccn4)nnc3s2)c1 1.01
O=C(CN1CCN(C(=O)c2ccco2)CC1)Nc1ccc(Cl)c(C(F)(F)F)c1 1
